PubChem BioAssay
Activity calls are given as the source filed them.

What was measured:
[1] = binders of probe aFSTL3 on microarray, primary screen, stem cell growth factor project, biochemical, small-molecule microarray, fluorescence 635/667 (AID 1064); conditions: higher = more signal;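 also: measures binding of the biotinylated anti-FSTL3 antibody to printed compounds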
[2] = binders from COS7 lysate, DM2A8 probe, primary screen, torsin A project, cell lysate, small-molecule microarray, fluorescence 635/667 (AID 1065); conditions: higher = more signal, COS7 lysate expressing mutant human TOR1A
[3] = binders of probe aFGF2 on microarray, primary screen, stem cell growth factor project, biochemical, small-molecule microarray, fluorescence 635/667 (AID 1067); conditions: higher = more signal;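 also: measures binding of biotinylated aFGF2 protein to printed compounds on slides; z-score merges feature fluorescence and signal-to-noise across triplicate slides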
[4] = binders of probe aFGF10 on microarray, primary screen, stem cell growth factor project, biochemical, small-molecule microarray, fluorescence 635/667 (AID 1071); conditions: higher = more signal;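 also: score merges 667 nm spot intensity and signal to noise from triplicate slides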
[5] = biological target: Neurogenic locus notch homolog protein 2 (Homo sapiens) (UniProt Q04721); experiment: Notch2 binders on small-molecule microarrays, primary screen, biochemical, small-molecule microarray, 635 nm fluorescence, stem cell growth factors (AID 1073); conditions: Notch2 binding, higher = more signal
[6] = biological target: Pro-neuregulin-1, membrane-bound isoform (Homo sapiens) (UniProt Q02297); experiment: NRG1 binders on small-molecule microarrays, primary screen, psychiatric disease protein project, biochemical, small-molecule microarray, fluorescence 635/667 (AID 1075); conditions: NRG1 binding, 635 nm fluorescence, higher = more signal;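 also: score combines 667 nm spot fluorescence with signal to noise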
[7] = test system: Neuregulin-1 EGF-like domain; experiment: binders of neuregulin-1 EGF-like domain, primary screen, biochemical, small-molecule microarray, 635 nm fluorescence (AID 1081); conditions: small-molecule microarray binding, higher = more signal;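 also: binding of the protein to compounds printed on small-molecule microarray slides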
[8] = FRG1 promoter luciferase signal modulators, primary screen, FRG1 inhibition for FSHD, cell-based, C2C12 myotubes, firefly/Renilla luciferase, luminescence (AID 1084); conditions: higher = more signal, called active from +8 up or from −8 down
[9] = binders of probe aFST on microarray, primary screen, stem cell growth factor project, biochemical, small-molecule microarray, fluorescence 635/667 (AID 1086); conditions: higher = more signal;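 also: score merges 667 nm fluorescence with signal-to-noise of each printed compound spot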
[10] = binders of probe aHhip on microarray, primary screen, stem cell growth factor project, biochemical, small-molecule microarray, fluorescence 635/667 (AID 1087); conditions: higher = more signal;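 also: score merges spot fluorescence at 667nm with spot signal to noise ratio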
[11] = test system: PRMT1 (protein arginine N-methyltransferase 1); experiment: PRMT1 binders on small-molecule microarrays, primary screen, biochemical, small-molecule microarray, 635 nm fluorescence (AID 1088); conditions: small-molecule microarray binding, higher = more signal;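 also: binding of Prmt1 protein to compounds spotted on small-molecule microarray slides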
[12] = yeast growth modulation, basal conditions, primary screen, YJM789 clinical isolate, OD600, 24 h (AID 1089);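 also: growth of clinical yeast isolate S. cerevisiae YJM 789 seeded 1000 cells per well; test concentration not given here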; conditions: S. cerevisiae YJM789 growth, higher = more signal, called active from +8 up or from −8 down
[13] = fission yeast growth modulation, primary screen, strain 972, OD600, 24 h, no modulator (AID 1090);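 also: basal condition with compound alone and no growth modifier present; test concentration not given here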; conditions: S. pombe 972 growth, higher = more signal, called active from +8 up or from −8 down
[14] = S. cerevisiae growth modulation with rapamycin, primary screen, strain BY4716, OD600, 96 h (AID 1091); conditions: higher = more signal, called active from +8 up or from −8 down; also: test concentration not given here
[15] = biological target: Torsin-1A-interacting protein 2 (Homo sapiens) (UniProt Q8NFQ8); experiment: LULL1 binders on small-molecule microarray, primary screen, cell lysate, human LULL1 lysate, 635/667 nm fluorescence (AID 1092); conditions: hLULL1 lysate binding, 635 nm fluorescence, higher = more signal;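 also: probe is lysate of COS7 cells overexpressing human LULL1; score merges per-feature 667 nm fluorescence with signal-to-noise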
[16] = E. coli growth modulation, two-sided OD650, primary screen, E. coli filamentation project, strain DRC41, 24 h (AID 1093); conditions: OD650, 24 h, higher = more signal, called active from +8 up or from −8 down;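 also: MC1000 strain lacking acrAB efflux and sulA so SOS filamentation is blocked; test concentration not given here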
[17] = small-molecule microarray binders of probe aLefty2, primary screen, biochemical, biotinylated probe, 635/667 nm fluorescence (AID 1094); conditions: higher = more signal;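 also: score merges spot fluorescence near 667 nm with spot signal-to-noise ratio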
[18] = test system: Noggin (protein binding on small-molecule microarray); experiment: Noggin binders on small-molecule microarray, primary screen, biochemical, 635/667 nm fluorescence (AID 1095); conditions: 635 nm fluorescence, higher = more signal;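 also: score merges 667 nm feature fluorescence with signal to noise over triplicate slides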
[19] = biological target: Neurogenic locus notch homolog protein 3 (Homo sapiens) (UniProt Q9UM47); experiment: NOTCH3 binders on small-molecule microarray, primary screen, biochemical, 635/667 nm fluorescence (AID 1096); conditions: NOTCH3 binding, 635 nm fluorescence, higher = more signal
[20] = small-molecule microarray binders of probe aEGFR, primary screen, biochemical, biotinylated probe, 635/667 nm fluorescence (AID 1097); conditions: higher = more signal;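 also: probe is a biotinylated anti-EGFR antibody binding compounds printed on slides; score combines fluorescence near 667 nm and signal to noise of each spot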

Neurogenic locus notch homolog protein 2 (Homo sapiens), sequence (Q04721 whole entry, looked up, canonical isoform): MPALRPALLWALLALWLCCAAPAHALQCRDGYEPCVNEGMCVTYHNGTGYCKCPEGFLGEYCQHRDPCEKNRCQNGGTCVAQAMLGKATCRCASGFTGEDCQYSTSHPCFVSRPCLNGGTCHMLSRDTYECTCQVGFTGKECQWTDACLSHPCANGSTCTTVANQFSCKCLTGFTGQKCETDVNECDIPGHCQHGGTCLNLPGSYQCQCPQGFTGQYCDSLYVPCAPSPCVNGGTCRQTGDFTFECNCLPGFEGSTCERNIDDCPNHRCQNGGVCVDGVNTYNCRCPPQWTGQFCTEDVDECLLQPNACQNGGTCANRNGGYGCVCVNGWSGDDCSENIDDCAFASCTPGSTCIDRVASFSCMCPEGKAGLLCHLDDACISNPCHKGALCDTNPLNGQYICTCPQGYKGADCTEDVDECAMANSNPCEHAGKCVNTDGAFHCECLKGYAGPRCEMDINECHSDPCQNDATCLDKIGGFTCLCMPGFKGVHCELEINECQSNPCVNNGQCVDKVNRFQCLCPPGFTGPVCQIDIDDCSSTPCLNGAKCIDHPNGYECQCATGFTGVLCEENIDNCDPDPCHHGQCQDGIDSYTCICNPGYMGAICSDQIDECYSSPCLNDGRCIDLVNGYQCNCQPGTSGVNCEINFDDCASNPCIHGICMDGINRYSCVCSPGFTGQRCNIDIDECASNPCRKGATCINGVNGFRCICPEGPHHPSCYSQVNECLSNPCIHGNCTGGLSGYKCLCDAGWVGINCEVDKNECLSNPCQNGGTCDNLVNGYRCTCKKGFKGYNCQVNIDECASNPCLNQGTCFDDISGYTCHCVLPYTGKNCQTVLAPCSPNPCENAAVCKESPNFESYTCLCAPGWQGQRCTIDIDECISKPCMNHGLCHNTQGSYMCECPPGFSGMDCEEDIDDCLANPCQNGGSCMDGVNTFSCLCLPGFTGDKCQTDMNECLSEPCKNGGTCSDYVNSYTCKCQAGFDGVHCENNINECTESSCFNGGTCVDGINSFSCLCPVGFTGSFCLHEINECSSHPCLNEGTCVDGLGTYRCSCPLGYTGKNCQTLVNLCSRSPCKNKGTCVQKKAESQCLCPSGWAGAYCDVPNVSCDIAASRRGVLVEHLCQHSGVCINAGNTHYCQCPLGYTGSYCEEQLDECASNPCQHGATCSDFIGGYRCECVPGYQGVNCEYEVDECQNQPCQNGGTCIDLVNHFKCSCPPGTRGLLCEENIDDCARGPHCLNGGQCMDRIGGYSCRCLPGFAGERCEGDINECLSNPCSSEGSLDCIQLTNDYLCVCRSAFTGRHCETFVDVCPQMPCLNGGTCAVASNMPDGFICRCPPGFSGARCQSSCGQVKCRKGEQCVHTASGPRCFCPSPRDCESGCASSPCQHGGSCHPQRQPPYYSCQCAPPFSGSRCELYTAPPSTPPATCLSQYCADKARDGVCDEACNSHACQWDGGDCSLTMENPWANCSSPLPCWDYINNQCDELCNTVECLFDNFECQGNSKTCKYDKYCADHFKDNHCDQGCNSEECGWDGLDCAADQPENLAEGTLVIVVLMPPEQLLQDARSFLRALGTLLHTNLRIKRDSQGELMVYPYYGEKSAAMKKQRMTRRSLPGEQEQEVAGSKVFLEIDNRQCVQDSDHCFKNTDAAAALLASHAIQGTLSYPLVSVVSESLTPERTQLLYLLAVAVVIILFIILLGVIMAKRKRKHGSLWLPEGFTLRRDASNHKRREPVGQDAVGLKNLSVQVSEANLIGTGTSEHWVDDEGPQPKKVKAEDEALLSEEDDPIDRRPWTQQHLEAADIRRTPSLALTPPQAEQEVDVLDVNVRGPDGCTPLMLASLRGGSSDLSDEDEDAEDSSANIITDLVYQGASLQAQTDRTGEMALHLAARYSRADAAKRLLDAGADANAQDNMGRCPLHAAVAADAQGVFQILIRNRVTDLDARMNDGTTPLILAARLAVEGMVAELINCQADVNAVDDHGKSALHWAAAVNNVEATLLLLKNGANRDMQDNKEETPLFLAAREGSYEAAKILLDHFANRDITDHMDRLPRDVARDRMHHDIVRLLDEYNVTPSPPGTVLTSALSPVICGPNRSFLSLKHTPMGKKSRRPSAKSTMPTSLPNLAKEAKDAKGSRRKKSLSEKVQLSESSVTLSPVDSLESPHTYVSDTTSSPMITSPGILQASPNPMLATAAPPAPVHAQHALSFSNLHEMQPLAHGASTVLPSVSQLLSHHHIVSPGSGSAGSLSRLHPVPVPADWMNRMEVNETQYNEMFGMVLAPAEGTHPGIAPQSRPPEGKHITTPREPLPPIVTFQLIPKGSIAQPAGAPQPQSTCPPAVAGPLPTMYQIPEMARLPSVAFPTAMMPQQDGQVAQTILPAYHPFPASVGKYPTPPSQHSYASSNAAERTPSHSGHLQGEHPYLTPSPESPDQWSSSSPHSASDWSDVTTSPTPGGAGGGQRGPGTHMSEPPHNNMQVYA
Torsin-1A-interacting protein 2 (Homo sapiens), sequence (Q8NFQ8 whole entry, looked up): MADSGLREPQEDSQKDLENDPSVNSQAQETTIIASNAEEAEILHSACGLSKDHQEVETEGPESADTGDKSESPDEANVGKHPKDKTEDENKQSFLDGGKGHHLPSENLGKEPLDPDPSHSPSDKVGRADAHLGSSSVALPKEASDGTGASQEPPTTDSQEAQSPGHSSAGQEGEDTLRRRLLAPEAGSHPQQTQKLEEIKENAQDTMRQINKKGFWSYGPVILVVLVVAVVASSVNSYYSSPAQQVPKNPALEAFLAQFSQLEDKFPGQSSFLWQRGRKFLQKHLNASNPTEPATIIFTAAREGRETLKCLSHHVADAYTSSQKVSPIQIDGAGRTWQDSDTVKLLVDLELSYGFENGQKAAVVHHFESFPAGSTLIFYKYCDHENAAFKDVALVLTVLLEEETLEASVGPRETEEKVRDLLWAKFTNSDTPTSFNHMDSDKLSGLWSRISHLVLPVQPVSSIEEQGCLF
Pro-neuregulin-1, membrane-bound isoform (Homo sapiens), sequence (Q02297 whole entry, looked up, the tested form may be a part, canonical isoform): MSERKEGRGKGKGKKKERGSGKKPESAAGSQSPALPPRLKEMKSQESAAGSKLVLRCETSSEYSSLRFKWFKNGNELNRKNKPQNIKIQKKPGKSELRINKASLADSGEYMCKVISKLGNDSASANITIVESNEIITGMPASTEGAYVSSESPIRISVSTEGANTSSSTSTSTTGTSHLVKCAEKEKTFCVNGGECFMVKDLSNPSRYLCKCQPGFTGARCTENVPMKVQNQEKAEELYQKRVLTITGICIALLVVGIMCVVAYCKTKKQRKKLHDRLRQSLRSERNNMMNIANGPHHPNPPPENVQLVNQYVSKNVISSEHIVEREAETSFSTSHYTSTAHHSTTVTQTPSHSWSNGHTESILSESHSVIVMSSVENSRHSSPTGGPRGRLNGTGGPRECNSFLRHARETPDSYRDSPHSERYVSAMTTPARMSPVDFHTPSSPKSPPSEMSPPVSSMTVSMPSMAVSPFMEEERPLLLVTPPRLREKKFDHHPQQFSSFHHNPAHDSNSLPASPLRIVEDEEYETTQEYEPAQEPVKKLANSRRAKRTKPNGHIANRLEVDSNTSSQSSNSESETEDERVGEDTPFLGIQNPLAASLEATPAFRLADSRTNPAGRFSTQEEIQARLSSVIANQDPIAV

| Compound | composite z-score [1] | composite z-score [2] | composite z-score [3] | composite z-score [4] | composite z-score [5] | composite z-score [6] | composite z-score [7] | z-score [8] | composite z-score [9] | composite z-score [10] | composite z-score [11] | z-score [12] | z-score [13] | z-score [14] | composite z-score [15] | z-score [16] | composite z-score [17] | composite z-score [18] | composite z-score [19] | composite z-score [20] |
| --- | --- | --- | --- | --- | --- | --- | --- | --- | --- | --- | --- | --- | --- | --- | --- | --- | --- | --- | --- | --- |
| COC(=O)C(CC#Cc1ccc2c(c1)[C@]1(C(=O)N2)[C@H](C(=O)O)[C@H]2C(=O)O[C@H](c3ccccc3)[C@H](c3ccccc3)N2[C@@H]1c1ccccc1OCCO)C(=O)OC | 0.232 | 0.63 | 0.0762 | 1.12 | 0.866 | 1.27 | 1.21 | 0.483 (inactive) | 0.451 | 0.275 | 1.54 | 1.93 (inactive) | 0.324 (inactive) | -1.17 (inactive) | 3.04 | -0.972 (inactive) | 0.396 | 1.27 | 1.15 | 0.103 |
| O=C1c2ccccc2[C@](Cc2ccccc2I)(C(=O)NCc2ccccc2)[C@H](c2ccc(CO)cc2)N1C1CCCCC1 | -0.126 | 0.106 | -0.0291 | 0.753 | 1.13 | 1.76 | 1.27 | -1.6 (inactive) | 0.671 | 0.189 | 1.27 | -0.0116 (inactive) | -1.32 (inactive) | -0.0677 (inactive) | 1.78 | -0.403 (inactive) | 0.117 | 1.32 | 0.918 | 0.494 |
| CC(=O)n1cc(C(O)C2C=CC3C(=O)N(Cc4ccccc4)C(=O)C3N2n2cnnc2)c2ccccc21 (stereo not given) | -0.317 | 0.47 | -0.0218 | -0.0821 | 0.145 | -0.0307 | 0.351 | 0.186 (inactive) | 0.426 | -0.268 | 0.77 | -0.423 (inactive) | 0.552 (inactive) | 0.192 (inactive) | 1.23 | -0.901 (inactive) | -0.0858 | -0.415 | 0.193 | 0.728 |
| COCCOC(=O)N1C(=O)[C@@]2(c3cc(C#CC4=CCCCC4)ccc31)[C@H](c1ccccc1OCCO)N1[C@H](c3ccccc3)[C@H](c3ccccc3)OC(=O)[C@H]1[C@@H]2C(=O)N1CCc2cc(OC)c(OC)cc2C1 | -0.516 | 0.433 | 0.0571 | 0.515 | 1.18 | 0.319 | 1.07 | -0.202 (inactive) | 0.401 | -0.521 | 1.55 | 1.83 (inactive) | 0.819 (inactive) | 3.63 (inactive) | 0.889 | -0.0749 (inactive) | -0.479 | 0.676 | 1.08 | -0.33 |
| COCCCNC(=O)[C@]1(CCC(=O)OC(C)(C)C)N=C(c2ccc(OCCCO)cc2)O[C@@H]1c1ccccc1 | 1.19 | 0.389 | 0.0629 | 0.578 | 0.819 | 1.96 | 1.28 | 0.977 (inactive) | 0.888 | 0.591 | 1.22 | 0.12 (inactive) | 1.06 (inactive) | -0.302 (inactive) | 3.65 | 0.447 (inactive) | 0.629 | -0.275 | 0.226 | 0.475 |
